Results from PubChem BioAssay (EPA / NIEHS).
Activity calls are given as the source filed them. How the source made its calls: active means hit-call score of the fitted dose curve at least 0.9, where 1 is the maximum; inactive means score below 0.9.

Columns and labels:
Conditions in all cases: mRNA level, 48 h; actives raise or lower the signal
[1] = read-out: Tumor necrosis factor receptor superfamily member 6 (Homo sapiens) (UniProt P25445); experiment: LTEA_HepaRG_FAS: Life Technologies and Expression Analysis (LTEA) Assay for Fas cell surface death receptor (FAS) using HepaRG (AID 2283447)
In short: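 FAS transcript level was measured by TaqMan qRT-PCR against three housekeeping genes after 48 h chemical exposure. Cells were HepaRG, 0.5% DMSO vehicle, with a top concentration of 100 uM and half-log dilutions over eight points, in duplicate.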

[2] = read-out: Fatty acid synthase (Homo sapiens) (UniProt P49327); experiment: LTEA_HepaRG_FASN: Life Technologies and Expression Analysis (LTEA) Assay for Fatty Acid Synthase (FASN) using HepaRG (AID 2283448)
In short: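 FASN transcript measured by TaqMan qRT-PCR, normalised to three housekeeping genes, after 48 h chemical exposure of HepaRG cells. Eight-point half-log series from 100 uM in 0.5% DMSO, duplicates; gain or loss fitted against vehicle.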

[3] = read-out: Cyclin D2 (CCND2), CCND2 (gene 894); experiment: LTEA_HepaRG_CCND2: Life Technologies and Expression Analysis (LTEA) Assay for Cyclin D2 (CCND2) using HepaRG (AID 2283449)
In short: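 CCND2 transcript levels, quantified by qRT-PCR and normalised to three housekeeping genes, were fitted bidirectionally against 0.5% DMSO. HepaRG cultures were dosed 48 h in duplicate with an 8-point half-log series up to 100 uM.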

[4] = read-out: Cyclin Dependent Kinase Inhibitor 1A (CDKN1A), CDKN1A (gene 1026); experiment: LTEA_HepaRG_CDKN1A: Life Technologies and Expression Analysis (LTEA) Assay for Cyclin Dependent Kinase Inhibitor 1A (CDKN1A) using HepaRG (AID 2283450)
In short: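 Differentiated HepaRG cells in serum-free induction medium, exposed 48 h in duplicate to eight half-log concentrations up to 100 uM in 0.5% DMSO. mRNA measured by TaqMan qRT-PCR, normalized to ACTB, GAPDH, POLR2A; bidirectional fit versus DMSO.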

[5] = read-out: Cyclin D1 (CCND1), CCND1 (gene 595); experiment: LTEA_HepaRG_CCND1: Life Technologies and Expression Analysis (LTEA) Assay for Cyclin D1 (CCND1) using HepaRG (AID 2283451)
In short: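 Differentiated HepaRG cells exposed 48 h in serum-free induction medium to eight half-log concentrations from 100 uM top, 0.5% DMSO, duplicates. CCND1 mRNA measured by Fluidigm TaqMan qRT-PCR, normalised to ACTB, GAPDH, POLR2A; bidirectional fit.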

[6] = read-out: catalase (CAT), CAT (gene 847); experiment: LTEA_HepaRG_CAT: Life Technologies and Expression Analysis (LTEA) Assay for catalase (CAT) using HepaRG (AID 2283452)
In short: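 Expression of CAT was quantified by TaqMan qRT-PCR with ACTB/GAPDH/POLR2A normalization after 48 h chemical exposure of HepaRG. Eight-point half-log series, top 100 uM, in 0.5% DMSO; gain or loss fitted against vehicle.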

[7] = read-out: flavin-containing dimethylaniline monooxygenases 3 (FMO3), FMO3 (gene 2328); experiment: LTEA_HepaRG_FMO3: Life Technologies and Expression Analysis (LTEA) Assay for flavin-containing dimethylaniline monooxygenases 3 (FMO3) using HepaRG (AID 2283453)
In short: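 FMO3 transcript quantified by TaqMan qRT-PCR against three housekeeping genes after 48 h chemical exposure of HepaRG cells. Eight-point half-log series, top 100 uM, 0.5% DMSO vehicle; phenobarbital 1mM induction control; up- or down-regulation fitted.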

[8] = read-out: Cytochrome P450 (CYP1A1), CYP1A1 (gene 1543); experiment: LTEA_HepaRG_CYP1A1: Life Technologies and Expression Analysis (LTEA) Assay for Cytochrome P450 (CYP1A1) using HepaRG (AID 2283454)
In short: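 Differentiated human HepaRG cells, after 48 h plating, exposed in duplicate for 48 h in serum-free induction medium to 8 half-log concentrations up to 100 uM in 0.5% DMSO. CYP1A1 mRNA by qRT-PCR, normalized to ACTB/GAPDH/POLR2A; bidirectional fit versus DMSO.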

[9] = read-out: CFLAR gene, CFLAR (gene 8837); experiment: LTEA_HepaRG_CFLAR: Life Technologies and Expression Analysis (LTEA) Assay for CFLAR gene using HepaRG (AID 2283455)
In short: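 Transcript level by qRT-PCR (normalized to ACTB, GAPDH and POLR2A) after 48 h chemical exposure of HepaRG cells, top concentration 100 uM with half-log steps, 0.5% DMSO vehicle, duplicates; fitted bidirectionally against DMSO baseline.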

[10] = read-out: Forkhead box O1 (FOXO1), FOXO1 (gene 2308); experiment: LTEA_HepaRG_FOXO1: Life Technologies and Expression Analysis (LTEA) Assay for Forkhead box O1 (FOXO1) using HepaRG (AID 2283456)
In short: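 FOXO1 transcript quantified by qRT-PCR after 48 h chemical exposure (top 100 uM, half-log steps, 0.5% DMSO) of HepaRG cells, housekeeping-normalized (ACTB/GAPDH/POLR2A). Changes fitted in both directions relative to vehicle.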

[11] = read-out: growth arrest and DNA damage 45 (GADD45A), GADD45A (gene 1647); experiment: LTEA_HepaRG_GADD45A: Life Technologies and Expression Analysis (LTEA) Assay for growth arrest and DNA damage 45 (GADD45A) using HepaRG (AID 2283458)
In short: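 GADD45A expression was measured by TaqMan qRT-PCR against three housekeeping genes (ACTB, GAPDH, POLR2A) after 48 h treatment of HepaRG cells. Eight-point half-log series up to 100 uM in 0.5% DMSO, run in duplicate.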

[12] = read-out: Forkhead box O3 (FOXO3), FOXO3 (gene 2309); experiment: LTEA_HepaRG_FOXO3: Life Technologies and Expression Analysis (LTEA) Assay for Forkhead box O3 (FOXO3) using HepaRG (AID 2283459)
In short: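 FOXO3 transcript measured by qRT-PCR (normalized to ACTB, GAPDH, POLR2A) after 48 h exposure of HepaRG cells in serum-free induction medium. Duplicates, eight half-log concentrations up to 100 uM, 0.5% DMSO; gain or loss fitted against DMSO.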

[13] = read-out: ABC Transporter (ABCB1), ABCB1 (gene 5243); experiment: LTEA_HepaRG_ABCB1: Life Technologies and Expression Analysis (LTEA) Assay for ABC Transporter (ABCB1) using HepaRG (AID 2283460)
In short: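 ABCB1 transcript level measured by TaqMan qRT-PCR against three housekeeping genes after 48 h chemical exposure of differentiated HepaRG cells. Top concentration 100 uM, half-log steps, eight points, 0.5% DMSO vehicle; bidirectional fit relative to DMSO.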

[14] = read-out: growth arrest and DNA damage 45 (GADD45B), GADD45B (gene 4616); experiment: LTEA_HepaRG_GADD45B: Life Technologies and Expression Analysis (LTEA) Assay for growth arrest and DNA damage 45 (GADD45B) using HepaRG (AID 2283461)
In short: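 Differentiated human HepaRG cells in serum-free induction medium exposed 48 h in duplicate to eight concentrations, top 100 uM, half-log steps, 0.5% DMSO. GADD45B mRNA by TaqMan qRT-PCR, normalized to ACTB, GAPDH, POLR2A; bidirectional fit versus DMSO.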

[15] = read-out: ABC Transporter (ABCC3), ABCC3 (gene 8714); experiment: LTEA_HepaRG_ABCC3: Life Technologies and Expression Analysis (LTEA) Assay for ABC Transporter (ABCC3) using HepaRG (AID 2283462)
In short: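 Differentiated human HepaRG cells exposed 48 h in serum-free induction medium, 0.5% DMSO vehicle, 8-point half-log series to 100 uM in duplicate. ABCC3 mRNA by qRT-PCR, normalised to ACTB, GAPDH, POLR2A; bidirectional fit vs DMSO.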

[16] = read-out: ABC Transporter (ABCB11), ABCB11 (gene 8647); experiment: LTEA_HepaRG_ABCB11: Life Technologies and Expression Analysis (LTEA) Assay for ABC Transporter (ABCB11) using HepaRG (AID 2283463)
In short: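 ABCB11 transcript levels quantified by TaqMan qRT-PCR against three housekeeping genes after 48 h chemical exposure of HepaRG cultures. Concentrations up to 100 uM in half-log steps, 0.5% DMSO vehicle; both induction and suppression scored.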

[17] = read-out: ABC Transporter (ABCC2), ABCC2 (gene 1244); experiment: LTEA_HepaRG_ABCC2: Life Technologies and Expression Analysis (LTEA) Assay for ABC Transporter (ABCC2) using HepaRG (AID 2283464)
In short: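 Differentiated HepaRG cells in serum-free induction medium exposed 48 h to eight half-log concentrations up to 100 uM, 0.5% DMSO, in duplicate. ABCC2 mRNA measured by qRT-PCR (TaqMan, Fluidigm), normalized to ACTB, GAPDH and POLR2A. Fitted in both directions against DMSO.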

[18] = read-out: Broad substrate specificity ATP-binding cassette transporter ABCG2 (Homo sapiens) (UniProt Q9UNQ0); experiment: LTEA_HepaRG_ABCG2: Life Technologies and Expression Analysis (LTEA) Assay for ABC Transporter (ABCG2) using HepaRG (AID 2283465)
In short: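 ABCG2 transcript was quantified by TaqMan qRT-PCR against three housekeeping genes in HepaRG cells. Cells were treated in duplicate for 48 h across an 8-point half-log series up to 100 uM, with 0.5% DMSO vehicle. Gain or loss versus DMSO was fit.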

[19] = read-out: ATP-citrate lyase (ACLY), ACLY (gene 47); experiment: LTEA_HepaRG_ACLY: Life Technologies and Expression Analysis (LTEA) Assay for ATP-citrate lyase (ACLY) using HepaRG (AID 2283466)
In short: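 ACLY mRNA quantified by qRT-PCR on Fluidigm arrays against three housekeeping genes, after 48 h chemical treatment of HepaRG cells (top concentration 100 uM, half-log steps, 0.5% DMSO vehicle). Up- or down-regulation fitted relative to DMSO.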

Measured: outcome

Chain of Broad substrate specificity ATP-binding cassette transporter ABCG2 (Homo sapiens) (Q9UNQ0 whole entry, looked up): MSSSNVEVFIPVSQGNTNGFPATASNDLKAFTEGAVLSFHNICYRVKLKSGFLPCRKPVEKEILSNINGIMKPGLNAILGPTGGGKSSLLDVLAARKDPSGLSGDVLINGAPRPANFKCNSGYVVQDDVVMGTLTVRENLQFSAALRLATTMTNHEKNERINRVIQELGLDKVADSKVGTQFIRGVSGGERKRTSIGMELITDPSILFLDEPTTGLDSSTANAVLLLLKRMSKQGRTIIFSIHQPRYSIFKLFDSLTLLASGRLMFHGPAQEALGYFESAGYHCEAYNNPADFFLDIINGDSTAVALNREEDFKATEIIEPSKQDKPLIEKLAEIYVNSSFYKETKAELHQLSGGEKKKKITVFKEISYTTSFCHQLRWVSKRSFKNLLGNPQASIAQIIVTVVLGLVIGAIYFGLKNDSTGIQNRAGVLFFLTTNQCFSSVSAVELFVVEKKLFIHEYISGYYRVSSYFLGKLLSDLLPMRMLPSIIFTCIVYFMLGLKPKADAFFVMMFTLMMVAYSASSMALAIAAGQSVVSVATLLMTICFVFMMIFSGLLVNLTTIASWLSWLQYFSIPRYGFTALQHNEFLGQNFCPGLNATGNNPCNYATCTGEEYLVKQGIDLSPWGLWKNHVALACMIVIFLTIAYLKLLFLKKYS
Chain of Fatty acid synthase (Homo sapiens) (P49327 whole entry, looked up): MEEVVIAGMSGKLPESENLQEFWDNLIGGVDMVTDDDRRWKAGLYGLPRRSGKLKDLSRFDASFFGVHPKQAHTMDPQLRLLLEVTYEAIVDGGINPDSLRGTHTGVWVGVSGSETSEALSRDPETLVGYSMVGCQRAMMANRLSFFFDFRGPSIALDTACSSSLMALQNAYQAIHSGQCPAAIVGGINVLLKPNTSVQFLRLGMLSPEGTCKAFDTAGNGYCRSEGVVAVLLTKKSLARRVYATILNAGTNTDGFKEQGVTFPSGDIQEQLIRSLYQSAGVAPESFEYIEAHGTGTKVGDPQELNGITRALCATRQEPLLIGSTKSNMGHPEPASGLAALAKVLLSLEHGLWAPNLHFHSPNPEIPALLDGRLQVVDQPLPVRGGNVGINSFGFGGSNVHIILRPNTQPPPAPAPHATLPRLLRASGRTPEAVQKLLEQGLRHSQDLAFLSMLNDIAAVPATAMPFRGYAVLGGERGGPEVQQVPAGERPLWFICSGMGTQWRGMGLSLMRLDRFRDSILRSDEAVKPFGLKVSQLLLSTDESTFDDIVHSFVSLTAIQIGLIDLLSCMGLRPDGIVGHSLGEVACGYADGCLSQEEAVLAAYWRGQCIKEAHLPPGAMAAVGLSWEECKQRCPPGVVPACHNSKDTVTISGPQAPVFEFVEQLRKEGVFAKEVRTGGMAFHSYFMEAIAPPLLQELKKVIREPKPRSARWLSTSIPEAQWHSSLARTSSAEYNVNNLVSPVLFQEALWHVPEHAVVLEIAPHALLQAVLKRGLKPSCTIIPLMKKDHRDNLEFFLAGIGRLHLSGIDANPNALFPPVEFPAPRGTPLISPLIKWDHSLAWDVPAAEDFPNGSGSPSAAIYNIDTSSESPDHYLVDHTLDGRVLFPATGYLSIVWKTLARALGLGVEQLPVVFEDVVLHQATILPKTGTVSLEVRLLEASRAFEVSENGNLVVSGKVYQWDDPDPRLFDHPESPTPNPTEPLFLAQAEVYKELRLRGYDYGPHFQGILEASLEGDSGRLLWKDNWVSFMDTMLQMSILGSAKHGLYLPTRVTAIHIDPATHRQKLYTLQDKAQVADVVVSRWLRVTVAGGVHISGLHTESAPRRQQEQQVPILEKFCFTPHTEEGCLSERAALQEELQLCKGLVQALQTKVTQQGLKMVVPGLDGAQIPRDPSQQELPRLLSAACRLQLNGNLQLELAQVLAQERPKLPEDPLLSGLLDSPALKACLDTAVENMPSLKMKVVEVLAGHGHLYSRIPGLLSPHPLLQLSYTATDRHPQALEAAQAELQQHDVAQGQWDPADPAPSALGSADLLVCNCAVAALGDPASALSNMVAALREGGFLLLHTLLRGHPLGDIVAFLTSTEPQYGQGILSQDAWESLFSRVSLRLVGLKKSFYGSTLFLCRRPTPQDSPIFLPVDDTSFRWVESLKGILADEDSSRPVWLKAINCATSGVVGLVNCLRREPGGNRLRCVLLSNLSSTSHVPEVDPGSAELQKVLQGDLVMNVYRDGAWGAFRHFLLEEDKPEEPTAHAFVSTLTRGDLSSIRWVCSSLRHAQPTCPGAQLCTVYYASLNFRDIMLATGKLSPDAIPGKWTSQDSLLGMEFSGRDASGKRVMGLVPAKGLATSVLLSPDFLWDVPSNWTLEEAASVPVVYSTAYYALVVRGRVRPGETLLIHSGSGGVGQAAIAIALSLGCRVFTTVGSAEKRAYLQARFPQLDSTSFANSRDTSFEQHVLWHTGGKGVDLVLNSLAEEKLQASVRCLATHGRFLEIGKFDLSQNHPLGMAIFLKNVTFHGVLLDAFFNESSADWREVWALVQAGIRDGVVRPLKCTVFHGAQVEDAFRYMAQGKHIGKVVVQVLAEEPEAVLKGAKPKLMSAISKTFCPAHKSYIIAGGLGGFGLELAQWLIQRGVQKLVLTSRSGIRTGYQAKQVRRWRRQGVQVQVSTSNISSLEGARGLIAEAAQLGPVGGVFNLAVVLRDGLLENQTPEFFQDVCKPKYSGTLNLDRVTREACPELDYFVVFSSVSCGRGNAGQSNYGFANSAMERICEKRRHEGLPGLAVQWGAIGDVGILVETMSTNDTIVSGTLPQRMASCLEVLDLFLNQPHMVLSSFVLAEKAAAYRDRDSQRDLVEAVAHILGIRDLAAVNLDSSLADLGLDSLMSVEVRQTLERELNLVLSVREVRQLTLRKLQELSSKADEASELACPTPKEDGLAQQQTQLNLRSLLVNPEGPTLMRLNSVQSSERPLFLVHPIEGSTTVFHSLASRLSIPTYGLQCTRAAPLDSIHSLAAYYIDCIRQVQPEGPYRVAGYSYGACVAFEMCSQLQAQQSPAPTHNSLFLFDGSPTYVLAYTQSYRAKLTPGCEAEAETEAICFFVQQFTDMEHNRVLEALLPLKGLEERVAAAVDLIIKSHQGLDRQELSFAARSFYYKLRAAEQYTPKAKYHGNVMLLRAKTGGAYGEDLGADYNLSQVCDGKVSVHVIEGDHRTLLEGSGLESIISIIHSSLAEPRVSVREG

CCc1cnc(C2=NC(C)(C(C)C)C(=O)N2)c(C(=O)O)c1 (centres undefined)
inactive: all assays above
